Reference: the supplement of paper PMC11732987, “Enantioselective OTUD7B fragment discovery through chemoproteomics screening and high-throughput optimisation” (Communications Chemistry, 2025)
Unmarked numbers belong to inactive results.

Assays:
Test in all cases: log2 ratio of Biotin-Ahx-Ub-VS probe labelling (fragment/DMSO); higher = less target engagement (more negative = stronger competition), active = hit call of the paper (q ≤ 0.05, log2 ratio ≤ -1)
Conditions in all cases: compound concentration: 200 uM; treatment time: 3 h
USP9X = USP9X (UniProt Q93008)
Summary of the method: (§1)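 HEK293T lysate (495 µg per sample, in Tris/CHAPS/IGEPAL buffer with protease inhibitors) was treated in triplicate with fragment at 200 µM or with DMSO for 3 h. It was then treated with Biotin-Ahx-Ub-VS (0.5 µM final) for 1 h. Labelled DUBs were NeutrAvidin-enriched, digested with LysC and trypsin, and run by diaPASEF LC-MS/MS. Spectronaut label-free quantities were global-median-normalised. Values are average log2 ratios fragment/DMSO by unpaired t-test, using proteins with ≥2 unique peptides.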

UniProt O00487 = biological target: UniProt O00487
Summary of the method: as §1

UniProt O00507 = biological target: UniProt O00507
Summary of the method: as §1

UniProt P51784 = biological target: UniProt P51784
Summary of the method: as §1

UniProt Q5T2D3 = biological target: T1, UniProt Q5T2D3
T1 sequence (whole entry): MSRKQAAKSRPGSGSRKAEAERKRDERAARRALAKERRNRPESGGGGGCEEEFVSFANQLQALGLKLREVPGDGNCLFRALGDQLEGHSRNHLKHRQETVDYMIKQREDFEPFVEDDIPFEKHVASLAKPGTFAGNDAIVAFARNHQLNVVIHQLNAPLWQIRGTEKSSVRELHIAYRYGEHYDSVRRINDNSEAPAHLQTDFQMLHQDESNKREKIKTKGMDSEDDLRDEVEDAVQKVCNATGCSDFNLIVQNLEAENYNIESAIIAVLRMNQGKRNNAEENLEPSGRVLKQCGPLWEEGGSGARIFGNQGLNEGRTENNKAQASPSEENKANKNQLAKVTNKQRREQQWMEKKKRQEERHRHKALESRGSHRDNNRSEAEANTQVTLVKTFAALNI
Summary of the method: as §1

UniProt Q8TE49 = biological target: T2, UniProt Q8TE49
T2 sequence (whole entry): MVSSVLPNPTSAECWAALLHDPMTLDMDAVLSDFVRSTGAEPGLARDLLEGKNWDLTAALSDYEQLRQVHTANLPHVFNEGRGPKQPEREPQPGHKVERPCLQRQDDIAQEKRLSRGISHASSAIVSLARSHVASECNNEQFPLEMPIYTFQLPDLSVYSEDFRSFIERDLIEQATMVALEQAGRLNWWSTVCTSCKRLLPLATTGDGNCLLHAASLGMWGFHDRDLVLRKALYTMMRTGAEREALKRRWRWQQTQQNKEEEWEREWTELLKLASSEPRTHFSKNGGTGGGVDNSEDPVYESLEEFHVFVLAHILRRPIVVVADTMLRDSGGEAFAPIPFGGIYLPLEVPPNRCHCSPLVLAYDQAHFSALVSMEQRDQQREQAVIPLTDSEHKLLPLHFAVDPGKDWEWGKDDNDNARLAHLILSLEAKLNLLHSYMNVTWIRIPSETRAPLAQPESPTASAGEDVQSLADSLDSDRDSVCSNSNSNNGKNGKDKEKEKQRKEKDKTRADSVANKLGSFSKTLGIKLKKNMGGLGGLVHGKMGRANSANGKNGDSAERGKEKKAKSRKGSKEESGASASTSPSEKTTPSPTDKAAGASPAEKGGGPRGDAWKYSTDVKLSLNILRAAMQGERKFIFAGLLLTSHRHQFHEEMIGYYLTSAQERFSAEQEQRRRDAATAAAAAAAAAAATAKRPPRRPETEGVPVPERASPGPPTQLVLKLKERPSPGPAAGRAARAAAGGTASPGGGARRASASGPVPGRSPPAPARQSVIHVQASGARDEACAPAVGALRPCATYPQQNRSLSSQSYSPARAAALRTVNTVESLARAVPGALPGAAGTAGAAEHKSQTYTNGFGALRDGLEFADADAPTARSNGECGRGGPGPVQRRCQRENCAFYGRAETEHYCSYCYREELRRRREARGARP
Summary of the method: as §1

UniProt Q9P2H5 = biological target: T3, UniProt Q9P2H5
T3 sequence (whole entry): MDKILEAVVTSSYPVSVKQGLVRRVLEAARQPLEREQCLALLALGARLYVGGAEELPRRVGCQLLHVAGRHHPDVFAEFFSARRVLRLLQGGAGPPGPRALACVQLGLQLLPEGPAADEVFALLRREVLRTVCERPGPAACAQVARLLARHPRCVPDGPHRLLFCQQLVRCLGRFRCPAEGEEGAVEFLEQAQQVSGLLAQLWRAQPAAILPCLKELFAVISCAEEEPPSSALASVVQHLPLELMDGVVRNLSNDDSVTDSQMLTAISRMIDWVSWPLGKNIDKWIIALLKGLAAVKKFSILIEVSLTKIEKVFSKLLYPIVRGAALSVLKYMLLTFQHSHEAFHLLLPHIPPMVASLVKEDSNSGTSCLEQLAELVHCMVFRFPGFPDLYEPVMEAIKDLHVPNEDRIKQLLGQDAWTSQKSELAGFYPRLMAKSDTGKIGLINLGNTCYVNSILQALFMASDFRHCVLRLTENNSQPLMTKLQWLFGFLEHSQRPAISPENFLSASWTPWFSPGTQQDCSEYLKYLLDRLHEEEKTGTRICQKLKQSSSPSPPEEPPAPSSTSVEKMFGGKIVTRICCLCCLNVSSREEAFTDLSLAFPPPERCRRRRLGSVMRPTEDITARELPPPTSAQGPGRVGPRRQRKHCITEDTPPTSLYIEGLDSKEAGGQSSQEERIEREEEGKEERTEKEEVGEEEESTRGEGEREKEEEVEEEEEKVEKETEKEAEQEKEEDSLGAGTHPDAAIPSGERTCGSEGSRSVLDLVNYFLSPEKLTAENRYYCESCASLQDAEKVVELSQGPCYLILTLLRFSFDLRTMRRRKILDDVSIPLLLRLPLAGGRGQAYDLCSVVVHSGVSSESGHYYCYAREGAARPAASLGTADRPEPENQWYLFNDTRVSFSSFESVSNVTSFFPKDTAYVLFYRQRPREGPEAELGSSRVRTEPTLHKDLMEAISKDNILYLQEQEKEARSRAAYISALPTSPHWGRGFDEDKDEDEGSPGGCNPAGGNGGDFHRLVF
Summary of the method: as §1

UniProt Q9UGI0 = biological target: T4, UniProt Q9UGI0
T4 sequence (whole entry): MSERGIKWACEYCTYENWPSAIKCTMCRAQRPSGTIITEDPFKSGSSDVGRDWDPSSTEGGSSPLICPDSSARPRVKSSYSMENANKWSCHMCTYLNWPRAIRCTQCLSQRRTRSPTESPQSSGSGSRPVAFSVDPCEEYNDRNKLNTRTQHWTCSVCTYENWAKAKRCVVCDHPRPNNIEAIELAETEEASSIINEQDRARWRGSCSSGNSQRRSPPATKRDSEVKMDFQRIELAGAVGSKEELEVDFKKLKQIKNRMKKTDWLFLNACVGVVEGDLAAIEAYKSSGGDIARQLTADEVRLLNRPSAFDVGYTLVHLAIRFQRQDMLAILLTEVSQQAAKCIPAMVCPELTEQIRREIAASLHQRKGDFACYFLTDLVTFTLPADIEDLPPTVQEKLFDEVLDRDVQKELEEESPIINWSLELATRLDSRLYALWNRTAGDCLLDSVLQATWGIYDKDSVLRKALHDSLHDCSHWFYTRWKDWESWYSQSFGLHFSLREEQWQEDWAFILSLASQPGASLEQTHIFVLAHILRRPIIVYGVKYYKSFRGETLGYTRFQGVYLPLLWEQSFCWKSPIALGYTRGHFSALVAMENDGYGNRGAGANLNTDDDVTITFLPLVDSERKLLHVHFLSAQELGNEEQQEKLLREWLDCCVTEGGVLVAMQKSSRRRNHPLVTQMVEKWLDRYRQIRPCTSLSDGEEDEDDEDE
Summary of the method: as §1

YOD1 = biological target: T5, YOD1 (UniProt Q5VVQ6)
T5 sequence (whole entry): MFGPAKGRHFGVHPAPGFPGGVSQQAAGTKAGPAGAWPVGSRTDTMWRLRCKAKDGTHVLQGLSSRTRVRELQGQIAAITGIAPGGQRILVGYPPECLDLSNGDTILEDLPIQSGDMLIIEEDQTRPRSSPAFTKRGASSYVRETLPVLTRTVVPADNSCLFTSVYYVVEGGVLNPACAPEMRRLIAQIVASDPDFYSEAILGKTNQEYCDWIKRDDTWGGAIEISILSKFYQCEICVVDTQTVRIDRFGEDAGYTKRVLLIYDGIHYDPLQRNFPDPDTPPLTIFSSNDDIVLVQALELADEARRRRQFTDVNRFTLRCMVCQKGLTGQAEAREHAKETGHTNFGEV
Summary of the method: as §1

Chain of UniProt P51784 (P51784 whole entry): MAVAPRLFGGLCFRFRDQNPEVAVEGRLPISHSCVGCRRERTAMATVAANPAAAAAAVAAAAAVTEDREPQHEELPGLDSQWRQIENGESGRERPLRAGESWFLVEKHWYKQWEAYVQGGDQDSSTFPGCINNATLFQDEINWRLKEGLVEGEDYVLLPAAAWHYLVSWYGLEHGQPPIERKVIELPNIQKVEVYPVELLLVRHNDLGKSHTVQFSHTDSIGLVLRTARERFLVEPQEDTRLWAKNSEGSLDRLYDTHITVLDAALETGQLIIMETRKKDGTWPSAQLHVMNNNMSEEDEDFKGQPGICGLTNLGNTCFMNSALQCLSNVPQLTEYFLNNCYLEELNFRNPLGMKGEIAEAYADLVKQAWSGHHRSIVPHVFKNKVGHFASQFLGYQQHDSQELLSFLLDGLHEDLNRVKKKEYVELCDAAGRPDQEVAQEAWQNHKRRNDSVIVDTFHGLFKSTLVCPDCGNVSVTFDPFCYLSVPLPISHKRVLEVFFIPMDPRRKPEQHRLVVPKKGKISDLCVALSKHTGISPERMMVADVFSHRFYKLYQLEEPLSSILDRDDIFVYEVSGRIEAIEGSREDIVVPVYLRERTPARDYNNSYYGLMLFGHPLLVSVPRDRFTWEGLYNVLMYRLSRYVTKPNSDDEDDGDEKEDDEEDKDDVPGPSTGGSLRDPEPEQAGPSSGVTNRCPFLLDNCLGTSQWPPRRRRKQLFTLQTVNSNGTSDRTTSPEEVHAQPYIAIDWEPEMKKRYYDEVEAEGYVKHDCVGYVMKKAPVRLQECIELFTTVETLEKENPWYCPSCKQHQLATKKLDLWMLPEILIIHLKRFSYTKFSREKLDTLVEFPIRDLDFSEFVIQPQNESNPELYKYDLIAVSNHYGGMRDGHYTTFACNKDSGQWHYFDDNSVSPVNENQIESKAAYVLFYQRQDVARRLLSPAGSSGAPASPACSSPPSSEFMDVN
Chain of UniProt O00487 (O00487 whole entry): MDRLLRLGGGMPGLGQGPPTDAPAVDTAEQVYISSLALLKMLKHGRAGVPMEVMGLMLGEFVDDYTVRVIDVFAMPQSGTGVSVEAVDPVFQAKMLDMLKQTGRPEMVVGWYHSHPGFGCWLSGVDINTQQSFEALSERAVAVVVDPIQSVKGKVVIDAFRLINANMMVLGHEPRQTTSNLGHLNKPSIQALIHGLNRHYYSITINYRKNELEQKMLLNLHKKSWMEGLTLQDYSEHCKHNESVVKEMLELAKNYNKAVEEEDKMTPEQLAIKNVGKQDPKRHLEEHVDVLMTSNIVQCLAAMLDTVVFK
Chain of USP9X (Q93008 whole entry, the tested form may be a part): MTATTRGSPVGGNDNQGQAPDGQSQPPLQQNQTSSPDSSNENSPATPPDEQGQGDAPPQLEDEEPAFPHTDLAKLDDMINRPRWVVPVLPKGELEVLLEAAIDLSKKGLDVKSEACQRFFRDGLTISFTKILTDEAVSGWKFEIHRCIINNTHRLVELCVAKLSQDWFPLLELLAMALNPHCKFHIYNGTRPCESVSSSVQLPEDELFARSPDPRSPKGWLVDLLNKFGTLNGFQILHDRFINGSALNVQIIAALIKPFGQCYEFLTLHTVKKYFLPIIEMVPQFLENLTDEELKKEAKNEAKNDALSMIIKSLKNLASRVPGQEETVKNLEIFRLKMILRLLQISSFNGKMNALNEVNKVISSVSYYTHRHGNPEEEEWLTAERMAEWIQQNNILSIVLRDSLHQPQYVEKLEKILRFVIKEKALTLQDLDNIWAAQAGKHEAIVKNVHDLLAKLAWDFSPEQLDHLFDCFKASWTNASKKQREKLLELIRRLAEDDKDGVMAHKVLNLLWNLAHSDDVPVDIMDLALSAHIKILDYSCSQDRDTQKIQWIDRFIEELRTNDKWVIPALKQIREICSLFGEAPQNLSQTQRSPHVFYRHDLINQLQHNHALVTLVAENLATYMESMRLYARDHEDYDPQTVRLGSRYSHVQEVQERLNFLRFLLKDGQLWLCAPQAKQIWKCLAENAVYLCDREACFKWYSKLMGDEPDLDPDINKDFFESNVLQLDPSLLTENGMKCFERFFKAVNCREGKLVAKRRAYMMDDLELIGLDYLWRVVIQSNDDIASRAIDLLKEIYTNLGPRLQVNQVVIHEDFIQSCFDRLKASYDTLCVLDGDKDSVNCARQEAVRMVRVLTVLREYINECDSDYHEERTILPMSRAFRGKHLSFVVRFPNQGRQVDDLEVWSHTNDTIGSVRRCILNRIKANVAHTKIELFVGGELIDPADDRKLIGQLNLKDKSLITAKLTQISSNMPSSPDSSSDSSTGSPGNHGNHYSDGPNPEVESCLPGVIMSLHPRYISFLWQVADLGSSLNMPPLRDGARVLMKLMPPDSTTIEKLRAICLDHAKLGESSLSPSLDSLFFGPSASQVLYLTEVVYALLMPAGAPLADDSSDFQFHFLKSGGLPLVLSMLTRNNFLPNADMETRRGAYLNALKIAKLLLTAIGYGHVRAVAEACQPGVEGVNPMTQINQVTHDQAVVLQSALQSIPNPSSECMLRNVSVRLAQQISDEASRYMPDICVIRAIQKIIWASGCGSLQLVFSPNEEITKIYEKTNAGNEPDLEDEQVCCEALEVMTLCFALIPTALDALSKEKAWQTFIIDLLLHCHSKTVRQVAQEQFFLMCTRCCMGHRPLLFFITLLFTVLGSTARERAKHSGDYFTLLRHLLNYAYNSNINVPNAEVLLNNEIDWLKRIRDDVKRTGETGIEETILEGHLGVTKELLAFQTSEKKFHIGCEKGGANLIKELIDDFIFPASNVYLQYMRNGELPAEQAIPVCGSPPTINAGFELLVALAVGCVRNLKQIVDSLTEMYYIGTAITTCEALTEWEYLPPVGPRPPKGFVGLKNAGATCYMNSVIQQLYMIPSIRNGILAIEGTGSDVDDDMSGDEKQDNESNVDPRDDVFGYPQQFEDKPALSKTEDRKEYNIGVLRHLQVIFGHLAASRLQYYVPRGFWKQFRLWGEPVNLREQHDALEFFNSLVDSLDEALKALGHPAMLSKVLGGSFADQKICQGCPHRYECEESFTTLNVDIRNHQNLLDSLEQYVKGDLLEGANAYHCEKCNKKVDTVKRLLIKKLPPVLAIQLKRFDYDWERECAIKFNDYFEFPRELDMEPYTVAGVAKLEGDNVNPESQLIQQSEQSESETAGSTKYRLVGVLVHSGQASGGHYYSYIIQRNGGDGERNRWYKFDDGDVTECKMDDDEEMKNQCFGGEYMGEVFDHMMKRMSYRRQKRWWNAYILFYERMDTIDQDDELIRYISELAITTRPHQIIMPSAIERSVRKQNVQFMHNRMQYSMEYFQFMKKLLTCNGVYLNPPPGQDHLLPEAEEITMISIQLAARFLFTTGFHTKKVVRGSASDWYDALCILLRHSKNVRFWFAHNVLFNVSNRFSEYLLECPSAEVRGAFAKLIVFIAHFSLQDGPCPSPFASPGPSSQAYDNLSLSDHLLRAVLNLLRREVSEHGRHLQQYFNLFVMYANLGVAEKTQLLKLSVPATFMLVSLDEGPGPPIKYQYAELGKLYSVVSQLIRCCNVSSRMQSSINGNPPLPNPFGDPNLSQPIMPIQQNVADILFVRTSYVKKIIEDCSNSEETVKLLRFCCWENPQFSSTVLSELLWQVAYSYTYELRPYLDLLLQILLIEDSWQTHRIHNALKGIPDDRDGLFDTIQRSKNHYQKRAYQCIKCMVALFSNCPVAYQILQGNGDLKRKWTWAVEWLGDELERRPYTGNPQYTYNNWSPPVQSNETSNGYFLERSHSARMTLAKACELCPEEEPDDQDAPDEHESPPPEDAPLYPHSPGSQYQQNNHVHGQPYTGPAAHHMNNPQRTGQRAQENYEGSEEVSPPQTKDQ

## Cc1ccc(N(CCC#N)C(=O)CCl)cc1C
USP9X
  log2 ratio of Biotin-Ahx-Ub-VS probe labelling: -0.324
UniProt O00487
  log2 ratio of Biotin-Ahx-Ub-VS probe labelling: -0.246
UniProt O00507
  log2 ratio of Biotin-Ahx-Ub-VS probe labelling: -0.369
UniProt P51784
  log2 ratio of Biotin-Ahx-Ub-VS probe labelling: -0.0613
UniProt Q5T2D3
  log2 ratio of Biotin-Ahx-Ub-VS probe labelling: -0.0739
UniProt Q8TE49
  log2 ratio of Biotin-Ahx-Ub-VS probe labelling: -2.2 (active)
UniProt Q9P2H5
  log2 ratio of Biotin-Ahx-Ub-VS probe labelling: -0.14
UniProt Q9UGI0
  log2 ratio of Biotin-Ahx-Ub-VS probe labelling: -1.49 (active)
YOD1
  log2 ratio of Biotin-Ahx-Ub-VS probe labelling: 0.0402
